Experimental data reported in PubChem BioAssay AID1979 (Broad Institute, 2009).
Among all 300,000 compounds or so, about 1,700 (0.57%) were called active. About 2% were inconclusive and are not listed.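 The calls were made as follows: active = growth inhibition above about 58% in most replicates (limit read from the data, passing the limit was not always enough); inconclusive = exactly half the replicates above a set limit; inactive = most replicates below a set limit.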 The sample as a whole holds a higher share of actives than the screen did.

test: Candida growth reduction under fluconazole – CaCi-2 strain, Alamar Blue fluorescence, primary screen (AID 1979);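 also: all wells also contain fluconazole at 8 µg/ml as a sub-toxic cotreatment; 0% = median of DMSO wells and 100% = median of geldanamycin control wells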; details: C. albicans CaCi-2 (fluconazole-resistant clinical isolate) + fluconazole, 48 h, stronger effect = higher value, concentration not given here

Compound | growth inhibition
Cc1cc2ccccn2c1C(C[N+](=O)[O-])c1c(F)cccc1Cl (stereo not given) | 88.5% (active)
COc1ccccc1C1=NCc2nnc(CSC)n2-c2ccc(Cl)cc21 | 2.88% (inactive)
CC(C)(C)c1ccc(OC(=O)N2CCCCC2)cc1 | 11.1% (inactive)
Cc1cccc(-n2c(O)c(C=NC34CN5CN(CN(C5)C3)C4)c(=O)[nH]c2=O)c1 | -4% (inactive)
COc1ccccc1NC(=O)N1C[C@@H]2C[C@@H](C1)c1cccc(=O)n1C2 | 7.25% (inactive)
CC1=CC(=Cc2sc3ccccc3[n+]2C)C=C(C)O1 | 103% (active)
Cc1cccc(-n2c(O)c(/C=N/N3CCOCC3)c(=O)[nH]c2=S)c1 | 12.2% (inactive)
Cc1nn(-c2ccccc2)c(C)c1NC(=O)COC(=O)Cc1ccccc1 | -2.49% (inactive)
COc1ccc(S(=O)(=O)NCc2ccc(C(=O)N3CCC4(CC3)OCCO4)cc2)cc1 | -9.32% (inactive)
CC1=C(C(=O)Nc2ccccc2)SCCO1 | 0.0228% (inactive)
O=C(Cc1ccccc1)N1CCN(C2CCCCCC2)CC1 | -12% (inactive)
Cc1cccc(-n2c(O)c(C=Nc3ccccc3N)c(=O)[nH]c2=O)c1 | 103% (active)
C=CCN1C(=O)NC(=O)/C(=C/c2ccc(OCC(=O)Nc3ccc(C)cc3)cc2)C1=O | -16.2% (inactive)
C/C(=N/O)c1ccc2ccc3ccccc3c2c1 | -4.17% (inactive)
CNCC(O)c1cc(F)c(OCc2ccccc2)c(OCc2ccccc2)c1F (stereo not given) | -32.5% (inactive)
